Data published in PubChem BioAssay (Tox21).
Results filed as inconclusive are left out. Active and inactive are the calls of the source. Unless noted, the call rests on the fitted dose curve; in most records, active means well fitted curve in the direction sought with a large enough effect in the repeat runs; inconclusive means weak or mixed curves; inactive means no such curve, though single readings can be large; an effect the other way counts as inactive or inconclusive.

Columns and labels:
[1] = qHTS assay to identify aromatase inhibitors - cell viability counter screen (AID 743084);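 further: cells stimulated with testosterone during compound exposure; nearly all actives have a fitted effect of over 55% in size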
[2] = biological target: Aryl hydrocarbon receptor (Homo sapiens) (UniProt P35869); experiment: qHTS assay to identify small molecule that activate the aryl hydrocarbon receptor (AhR) signaling pathway (AID 743085); further: nearly all actives have a fitted effect of over 15% in size; further: potency means the concentration at half of the fitted maximal effect;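 on activation: HG2L7.5c1 human HepG2 liver cells with stably integrated DRE-driven firefly reporter; series mostly up to about 70 µM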
Summary of the method: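 Luminescence read-out: ONE-Glo reagent, 30 min at room temperature, in HG2L7.5c1 HepG2 reporter cells treated 24 h at 37C. Viability was measured beforehand by CellTiter-Fluor fluorescence after 30 min at 37C.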

[3] = biological target: Peroxisome proliferator-activated receptor gamma (Homo sapiens) (UniProt P37231); experiment: qHTS assay to identify small molecule agonists of the peroxisome proliferator-activated receptor gamma (PPARg) signaling pathway (AID 743094; active means well fitted activation curve with a large enough effect in the signal ratio in the repeat runs, not every such curve was filed as active; the % refers to the signal ratio)
Summary of the method: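 Reporter activation was scored by fluorescence of cleaved LiveBLAzer B/G substrate (1 h, room temperature) in PPARg-bla HEK293H cells previously treated 17 h at 37C with DMSO-dissolved compounds.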

[4] = qHTS assay to identify small molecule antagonists of the peroxisome proliferator-activated receptor gamma (PPARg) signaling pathway - cell viability counter screen (AID 743194); further: nearly all actives have a fitted effect of over 55% in size
Summary of the method: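 Viability was measured as CellTiter-Glo luminescence in GeneBLAzer PPARg UAS-bla HEK293H cells. These cells had been exposed 17 h at 37 C to compounds together with rosiglitazone at 50 nM final, with the beta-lactamase readout taken in the same wells.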

[5] = qHTS assay for small molecule agonists of the antioxidant response element (ARE) signaling pathway (AID 743202; active means well fitted activation curve with a large enough effect in the signal ratio in the repeat runs, not every such curve was filed as active; the % refers to the signal ratio)
Summary of the method: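 Beta-lactamase reporter activity, read as fluorescence intensity, reflects ARE/Nrf2 pathway induction in HepG2 cells after 16 h compound exposure at 37 C; substrate loading was 2 h at room temperature.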

[6] = qHTS assay for small molecule agonists of the antioxidant response element (ARE) signaling pathway - cell viability counter screen (AID 743203; calls by dose curve; further: nearly all actives have a fitted effect of over 55% in size)
Summary of the method: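 Viability counter screen: stably transfected ARE-bla HepG2 line, 16 hrs compound exposure at 37C/5% CO2, ATP-based CellTiter-Glo luminescence measured in the reporter wells.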

[7] = qHTS assay for small molecule activators of the heat shock response signaling pathway - cell viability counter screen (AID 743209); further: nearly all actives have a fitted effect of over 50% in size
Summary of the method: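 Viability of HSE-bla HeLa cells is measured with CellTiter-Glo in the wells already used for the reporter read. Compound exposure lasts 5 h at 37 C, and luminescence is read after 30 min at room temperature.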

[8] = qHTS assay for small molecule activators of the heat shock response signaling pathway (AID 743210; active means well fitted activation curve with a large enough effect in the signal ratio in the repeat runs, with a control signal flat, not every such curve was filed as active; the % refers to the signal ratio;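 further: HeLa cells with beta-lactamase reporter driven by heat shock elements; series mostly up to about 63 µM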)
Summary of the method: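 Fluorescence from a cleaved B/G FRET substrate (2.5 h, room temp) reports HSE-driven beta-lactamase in HeLa cells treated 5 h at 37 C with DMSO-dissolved compounds.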

[9] = qHTS assay to identify small molecule agonists of the peroxisome proliferator-activated receptor delta (PPARd) signaling pathway - cell viability counter screen (AID 743211); further: nearly all actives have a fitted effect of over 55% in size
Summary of the method: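 Read-out: CellTiter-Glo luminescence, 30 min RT, measured in the same wells as the beta-lactamase reporter. Cells: GeneBLAzer PPAR delta UAS-bla HEK293H, 3000 cells/well, compound exposure 17 h at 37C.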

[10] = biological target: Peroxisome proliferator-activated receptor delta (Homo sapiens) (UniProt Q03181); experiment: qHTS assay to identify small molecule agonists of the peroxisome proliferator-activated receptor delta (PPARd) signaling pathway (AID 743212; calls by dose curve)
Summary of the method: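 Steps: seed PPARd-bla HEK293H cells; incubate 5 h, 37 C, 5% CO2; add compounds in DMSO; incubate, 37 C; add LiveBLAzer B/G FRET substrate; hold 2 h at room temperature; measure fluorescence.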

[11] = qHTS assay to identify small molecule antagonists of the peroxisome proliferator-activated receptor delta (PPARd) signaling pathway - cell viability counter screen (AID 743213); further: nearly all actives have a fitted effect of over 50% in size
Summary of the method: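 HEK293H PPARd UAS-bla cells, 5 h pre-incubation, compound + L165041 300 nM final, 17 h 37 C; B/G FRET substrate 2 h RT; then CellTiter-Glo 30 min RT, luminescence.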

[12] = biological target: Peroxisome proliferator-activated receptor delta (Homo sapiens) (UniProt Q03181); experiment: qHTS assay to identify small molecule antagonists of the peroxisome proliferator-activated receptor delta (PPARd) signaling pathway (AID 743215; active means well fitted inhibition curve with a large enough effect in the signal ratio in the repeat runs, not every such curve was filed as active; the % refers to the signal ratio;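 further: cells stimulated with agonist L165041 at 300 nM final during compound exposure; series mostly up to about 62 µM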)
Summary of the method: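 Plated HEK293H PPARd-bla cells rested 5 h at 37 C and 5% CO2. Compound, then agonist L165041 at 300 nM final, was added; 17 h at 37 C followed. Substrate loading, 2 h room temperature, fluorescence measured.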

[13] = qHTS assay to identify small molecule agonists of the farnesoid-X-receptor (FXR) signaling pathway - cell viability counter screen (AID 743218); further: nearly all actives have a fitted effect of over 45% in size
Summary of the method: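 Viability of FXR-bla HEK 293T cells is measured by ATP-based CellTiter-Glo luminescence following 16 h compound treatment at 37 C and a prior 2 h room-temperature beta-lactamase substrate step.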

[14] = qHTS assay to identify small molecule antagonists of the farnesoid-X-receptor (FXR) signaling pathway - cell viability counter screen (AID 743221; active means well fitted cell-killing curve with a large enough effect in the repeat runs, not every such curve was filed as active; further: nearly all actives have a fitted effect of over 50% in size)
Summary of the method: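 HEK 293T FXR-bla cells, 5 h pre-incubation; compound + CDCA 50 uM final, 16 h, 37 C; beta-lactamase FRET read first, then CellTiter-Glo luminescence, 30 min RT.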

[15] = biological target: Vitamin D3 receptor (Homo sapiens) (UniProt P11473); experiment: qHTS assay to identify small molecule agonists of the vitamin D receptor (VDR) signaling pathway (AID 743222; calls by dose curve)
Summary of the method: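 Fluorescence from cleaved LiveBLAzer B/G FRET substrate served as readout. VDR-bla cells had been treated 16 h at 37C with test compounds in DMSO, following a 4 h settling period, and substrate was loaded for 2 h at RT.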

[16] = biological target: Vitamin D3 receptor (Homo sapiens) (UniProt P11473); experiment: qHTS assay to identify small molecule antagonists of the vitamin D receptor (VDR) signaling pathway (AID 743223; active means well fitted inhibition curve with a large enough effect in the signal ratio in the repeat runs, not every such curve was filed as active; the % refers to the signal ratio)
Summary of the method: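 Beta-lactamase reporter read-out: FRET substrate fluorescence after 2 h at room temperature, following 16 h exposure of VDR-bla cells to test compound plus 3 nM (final) 1alpha,25-dihydroxyvitamin D3 agonist at 37C.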

[17] = qHTS assay to identify small molecule that activate the aryl hydrocarbon receptor (AhR) signaling pathway - cell viability counter screen (AID 743086);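 further: HepG2 liver cells carrying the AhR DRE luciferase reporter; series mostly up to about 70 µM; nearly all actives have a fitted effect of over 45% in size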
Summary of the method: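 Cytotoxicity counter screen: CellTiter-Fluor signal (30 min, 37 C) in 4000 HepG2 cells/well carrying the DRE-luciferase reporter, following 24 h compound exposure at 37 C.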

[18] = biological target: Peroxisome proliferator-activated receptor gamma (Homo sapiens) (UniProt P37231); experiment: qHTS assay to identify small molecule antagonists of the peroxisome proliferator-activated receptor gamma (PPARg) signaling pathway (AID 743191; calls by dose curve; further: series mostly up to about 63 µM; nearly all actives have a fitted effect of over 30% in size)
Summary of the method: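 Beta-lactamase reporter under UAS control in HEK293H PPARg-bla cells; compound treatment 17 h at 37C. Read-out: fluorescence intensity after 1 h room-temperature incubation with LiveBLAzer B/G FRET substrate.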

[19] = biological target: Bile acid receptor (Homo sapiens) (UniProt Q96RI1); experiment: qHTS assay to identify small molecule antagonists of the farnesoid-X-receptor (FXR) signaling pathway (AID 743217; active means well fitted inhibition curve with a large enough effect in the signal ratio in the repeat runs, not every such curve was filed as active; the % refers to the signal ratio)
Summary of the method: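 Screen of the Tox21 10K library in quantitative HTS format using FXR-UAS-bla HEK 293T reporter cells. Agonist chenodeoxycholic acid, 50 uM final, added with compounds; 16 h incubation at 37 °C; beta-lactamase FRET fluorescence measured.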

[20] = biological target: Bile acid receptor (Homo sapiens) (UniProt Q96RI1); experiment: qHTS assay to identify small molecule agonists of the farnesoid-X-receptor (FXR) signaling pathway (AID 743220; active means well fitted activation curve with a large enough effect in the signal ratio in the repeat runs, not every such curve was filed as active; the % refers to the signal ratio)
Summary of the method: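 FXR-UAS-bla HEK 293T cells carrying a UAS-driven beta-lactamase reporter were plated for 5 h at 37C/5% CO2, then exposed to DMSO-dissolved Tox21 10K compounds for 16 h at 37C. A LiveBLAzer B/G FRET substrate was loaded for 2 h at room temperature before fluorescence reading.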
On the % scale 0 is the no-effect control and ±100 the full control effect.

Bile acid receptor (Homo sapiens), sequence (Q96RI1 whole entry, looked up): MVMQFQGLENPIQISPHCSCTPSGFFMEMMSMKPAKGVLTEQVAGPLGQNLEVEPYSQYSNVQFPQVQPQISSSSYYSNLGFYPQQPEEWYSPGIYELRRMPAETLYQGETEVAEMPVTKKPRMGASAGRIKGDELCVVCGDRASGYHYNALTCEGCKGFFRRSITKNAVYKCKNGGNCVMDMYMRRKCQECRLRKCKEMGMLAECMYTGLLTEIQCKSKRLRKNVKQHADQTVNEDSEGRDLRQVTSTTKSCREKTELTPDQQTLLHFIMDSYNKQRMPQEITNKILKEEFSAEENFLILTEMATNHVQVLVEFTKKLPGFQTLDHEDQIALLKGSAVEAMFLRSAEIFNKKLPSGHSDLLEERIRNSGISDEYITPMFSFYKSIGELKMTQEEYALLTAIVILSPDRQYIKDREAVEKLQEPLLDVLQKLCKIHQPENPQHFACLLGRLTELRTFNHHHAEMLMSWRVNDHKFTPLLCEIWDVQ
Aryl hydrocarbon receptor (Homo sapiens), sequence (P35869 whole entry, looked up): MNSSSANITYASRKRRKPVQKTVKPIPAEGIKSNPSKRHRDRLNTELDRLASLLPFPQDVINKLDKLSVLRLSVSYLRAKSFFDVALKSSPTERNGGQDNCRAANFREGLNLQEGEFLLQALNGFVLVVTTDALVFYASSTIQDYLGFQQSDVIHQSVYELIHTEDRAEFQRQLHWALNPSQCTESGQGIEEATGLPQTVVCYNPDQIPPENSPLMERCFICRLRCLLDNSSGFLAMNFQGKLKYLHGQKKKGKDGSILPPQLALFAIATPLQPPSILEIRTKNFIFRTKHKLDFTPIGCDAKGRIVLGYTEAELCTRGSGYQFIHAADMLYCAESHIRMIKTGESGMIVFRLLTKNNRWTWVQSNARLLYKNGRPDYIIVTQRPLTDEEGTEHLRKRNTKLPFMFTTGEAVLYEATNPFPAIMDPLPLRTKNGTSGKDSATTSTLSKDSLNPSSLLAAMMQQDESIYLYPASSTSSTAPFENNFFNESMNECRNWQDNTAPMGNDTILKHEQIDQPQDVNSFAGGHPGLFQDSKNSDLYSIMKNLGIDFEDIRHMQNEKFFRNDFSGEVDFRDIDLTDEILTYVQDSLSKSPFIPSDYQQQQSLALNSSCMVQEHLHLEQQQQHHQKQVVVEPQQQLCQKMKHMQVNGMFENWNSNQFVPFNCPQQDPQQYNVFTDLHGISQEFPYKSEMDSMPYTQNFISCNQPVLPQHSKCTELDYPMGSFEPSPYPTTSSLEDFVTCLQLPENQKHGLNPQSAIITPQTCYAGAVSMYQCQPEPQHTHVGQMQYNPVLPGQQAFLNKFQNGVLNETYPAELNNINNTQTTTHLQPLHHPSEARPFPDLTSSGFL
Vitamin D3 receptor (Homo sapiens), sequence (P11473 whole entry, looked up): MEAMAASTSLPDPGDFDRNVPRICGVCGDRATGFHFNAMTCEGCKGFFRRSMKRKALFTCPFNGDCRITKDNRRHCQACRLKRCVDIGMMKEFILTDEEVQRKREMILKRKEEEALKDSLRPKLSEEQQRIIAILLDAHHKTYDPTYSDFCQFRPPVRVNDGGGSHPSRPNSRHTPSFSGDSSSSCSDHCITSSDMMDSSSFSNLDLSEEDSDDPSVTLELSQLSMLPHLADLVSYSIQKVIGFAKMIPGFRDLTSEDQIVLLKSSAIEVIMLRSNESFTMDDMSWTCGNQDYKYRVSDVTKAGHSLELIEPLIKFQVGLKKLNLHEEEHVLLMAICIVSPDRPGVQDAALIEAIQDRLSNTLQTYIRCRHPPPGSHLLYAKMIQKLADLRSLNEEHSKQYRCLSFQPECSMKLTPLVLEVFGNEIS
Peroxisome proliferator-activated receptor delta (Homo sapiens), sequence (Q03181 whole entry, looked up): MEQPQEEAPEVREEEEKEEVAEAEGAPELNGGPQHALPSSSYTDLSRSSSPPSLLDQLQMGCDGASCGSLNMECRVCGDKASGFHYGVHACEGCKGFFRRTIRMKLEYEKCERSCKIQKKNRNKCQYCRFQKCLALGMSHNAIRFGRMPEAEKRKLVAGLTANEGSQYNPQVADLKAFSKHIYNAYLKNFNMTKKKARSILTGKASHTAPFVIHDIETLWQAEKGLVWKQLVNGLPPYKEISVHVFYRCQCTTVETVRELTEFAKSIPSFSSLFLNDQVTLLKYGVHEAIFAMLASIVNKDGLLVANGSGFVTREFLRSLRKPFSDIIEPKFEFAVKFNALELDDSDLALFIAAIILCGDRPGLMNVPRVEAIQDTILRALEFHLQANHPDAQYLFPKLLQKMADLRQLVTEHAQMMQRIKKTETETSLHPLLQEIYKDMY
Peroxisome proliferator-activated receptor gamma (Homo sapiens), sequence (P37231 whole entry, looked up): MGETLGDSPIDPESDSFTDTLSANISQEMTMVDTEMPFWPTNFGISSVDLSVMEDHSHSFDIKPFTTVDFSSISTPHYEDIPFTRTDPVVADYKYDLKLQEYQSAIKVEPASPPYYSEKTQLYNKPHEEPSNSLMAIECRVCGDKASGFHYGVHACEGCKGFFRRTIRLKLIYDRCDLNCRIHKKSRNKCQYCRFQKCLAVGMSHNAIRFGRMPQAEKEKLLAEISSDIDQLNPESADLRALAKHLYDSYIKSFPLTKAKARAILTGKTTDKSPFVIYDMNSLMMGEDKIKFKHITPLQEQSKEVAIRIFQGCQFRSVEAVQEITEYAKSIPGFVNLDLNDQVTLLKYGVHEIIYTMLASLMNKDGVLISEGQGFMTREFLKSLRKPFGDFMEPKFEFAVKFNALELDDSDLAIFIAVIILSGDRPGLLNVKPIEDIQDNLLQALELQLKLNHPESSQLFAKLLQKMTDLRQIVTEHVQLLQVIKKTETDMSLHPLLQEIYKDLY

CC(C)c1cc(C(C)C)cc(C(C)C)c1
inactive: outcome [1] | Potency [2] | outcome [3] | outcome [4] | Potency [5] | outcome [6] | Potency [7] | outcome [8] | outcome [9] | outcome [10] | outcome [11] | outcome [12] | outcome [13] | outcome [14] | outcome [15] | outcome [16]

C[C@@H]1NC(=O)[C@@H](N)CNC(=O)[C@H](C2CCNC(N)=N2)NC(=O)/C(=C/NC(N)=O)NC(=O)[C@H](CNC(=O)C[C@@H](N)CCCN)NC1=O (some centres not stated)
inactive: outcome [1] | outcome [17] | ratio activity, negative = inhibition [18] 0.698% [at 0.55 µM] | activity change, negative = cytotoxicity [4] 14.8% [at 0.55 µM] | activation [5] 11.7% [at 0.756 µM] | viability change, negative = cytotoxic [6] 6.23% [at 0.756 µM] | activity change, negative = cytotoxicity [7] -24.2% [at 0.55 µM] | activation [8] -0.65% [at 0.55 µM] | activity change, negative = cytotoxicity [9] 14.7% [at 0.55 µM] | activation [10] 1.73% [at 0.55 µM] | viability change, negative = cytotoxic [11] 5.77% [at 0.575 µM] | ratio activity, negative = inhibition [12] 1.43% [at 0.575 µM] | viability change, negative = cytotoxic [13] -0.66% [at 0.55 µM] | activity change, negative = cytotoxicity [14] 2.18% [at 0.55 µM] | activation [15] 3.13% [at 0.554 µM] | activity change, negative = inhibition [16] 8.64% [at 0.628 µM]

C[n+]1ccccc1/C=N/O
inactive: outcome [1] | outcome [17] | outcome [3] | outcome [18] | outcome [4] | Potency [5] | outcome [6] | outcome [8] | outcome [9] | outcome [10] | outcome [12] | outcome [13] | outcome [14] | outcome [15] | outcome [16]

Clc1cc(Cl)c(Cl)c(Cl)c1Cl
inactive: outcome [1] | Potency [2] | outcome [4] | Potency [5] | outcome [6] | Potency [7] | outcome [8] | outcome [9] | outcome [11] | outcome [13] | outcome [14] | outcome [15] | outcome [16]

O=C(O)COc1ccc2ccccc2c1
inactive: outcome [1] | outcome [17] | outcome [3] | outcome [18] | outcome [6] | Potency [7] | outcome [8] | outcome [9] | outcome [11] | outcome [19] | outcome [13] | outcome [20] | outcome [15] | outcome [16]

COc1ccc2cc(CCC(C)=O)ccc2c1
active: Potency [2] 3.2 µM
inactive: outcome [1] | outcome [18] | outcome [4] | outcome [6] | Potency [7] | outcome [8] | outcome [9] | outcome [10] | outcome [13] | outcome [20] | outcome [14]

CCCCc1ccc(Cl)cc1
inactive: outcome [1] | outcome [17] | outcome [3] | outcome [18] | outcome [4] | outcome [6] | Potency [7] | outcome [8] | outcome [10] | outcome [11] | outcome [12] | outcome [19] | outcome [13] | outcome [20] | outcome [14] | outcome [15]

O=C(O)Cc1ccccc1Oc1ccc(Cl)cc1Cl
inactive: outcome [1] | outcome [3] | outcome [6] | outcome [8] | outcome [9] | outcome [11] | outcome [19] | outcome [13] | outcome [20] | outcome [14]
